Source: PubChem BioAssay
An excerpt weighted towards active compounds, which were near 13% of everything screened.
Pf growth 48h: Primary qHTS for delayed death inhibitors of the malarial parasite plastid, 48 hour incubation; P. falciparum luciferase growth in erythrocytes, 48 h; hit rate 5.9% among 310,000; Potency, µM (series often up to 28.7 µM), most hits filed as inhibitors
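Growth was read as firefly luciferase luminescence after a 48 h, 37 C, 5% CO2 exposure of compounds to reporter-bearing P. falciparum cultures (0.1% parasitemia, 2% hematocrit final) in Albumax-supplemented RPMI 1640.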
Pf growth 96h: Primary qHTS for delayed death inhibitors of the malarial parasite plastid, 96 hour incubation. Potency, µM (series often up to 28.7 µM), hits mostly inhibitors. AID 504834, 2011. hit rate 6.9% among 320,000. P. falciparum luciferase reporter growth, 96 h
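Two parasite generations (96 h, 37 C, 5% CO2) of compound exposure in infected erythrocytes (0.05% parasitemia, 2% hematocrit). Luciferase-reporter P. falciparum; decreased luminescence indicates inhibited growth, aimed at apicoplast-acting delayed death.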
HCMV antiviral: qHTS Assay for inhibitors of the human cytomegalovirus (HCMV); activity change, negative = inhibition, % at 57.5 µM; HFF cells, HCMV-luciferase reporter, 72 h; hits give low values; hit rate 4.5% among 410,000; in the data active means activity change below about -60%; inconclusive means no clear call, values can overlap the other calls; inactive means above about -39%
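Two compound doses tested in HFFs infected with HCMV-luciferase, MOI 1 PFU/cell, 72 h at 37C. Lysate luminescence read with OneGlo; data normalized against buffer-only and 10uM Salinomycin inhibitor controls.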
HCV inh: qHTS Assay for Inhibitors of Hepatitis C Virus (HCV); Huh7.5.1 HCVcc-Cre infection, luciferase reporter, 44 h; Potency, µM (titrated, usually from 41.8 µM), usual class: inhibitors; hit rate 3.4% among 340,000
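A cell-based infection assay in which seeded cells (1,000 per well) receive test compound after 4 h, are inoculated with HCVcc-Cre at approximately 0.5 moi, and are incubated 44 h before luminescence detection.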
Hits are given with their value; n = inactive; u = inconclusive; x = no result shown. Unless noted, the call rests on the fitted dose curve; in most records, active means well fitted inhibition curve with a large enough effect; inconclusive means small, poorly fitted or top-dose-only effect, or another doubt; inactive means no such curve, though single readings can be large or run the other way.

SMILES	Pf growth 48h	Pf growth 96h	HCMV antiviral	HCV inh
COc1ccc(N2CC(NC(=O)c3cc4ccccc4o3)CC2=O)cc1OC (configuration not stated)	x	x	n	x
CCC(C)NC(=O)c1cnn2c1NC(c1cccs1)CC2C(F)(F)F (configuration not stated)	n	n	n	n
CCCCNc1nc(N(C)c2ccccc2)nc(-n2ccnc2)n1	17µM	n	n	u
CC(C)CC(NC(=O)CCl)c1ccccc1 (configuration not stated)	n	u	u	n
O=C(c1ccc(S(=O)(=O)c2cccc(Cl)c2)c([N+](=O)[O-])c1)N1CCN(c2ccccn2)CC1	u	u	-78	u
CCOc1ccc(CNC(=O)C2Cc3cc(S(=O)(=O)N4CCCCCC4)ccc3N2C(C)=O)cc1 (configuration not stated)	x	x	n	x
COc1ccc(C(=O)Nc2nc3c(s2)Cc2cc(OC)ccc2-3)cc1	5.86µM	u	u	12.6µM
Cc1ccc(N2CC(C(=O)NCc3nnnn3-c3ccc(C)c(C)c3)CC2=O)cc1C (configuration not stated)	x	x	n	x
Cc1ccc(-n2nnc(-c3nsc(NC(=O)c4cccc(Cl)c4)n3)c2C)cc1C	x	x	n	x
COc1cc(OC)c(/C=N/NC(=O)c2ccc(NC(C)=O)cc2)cc1Br	n	u	n	n
Cc1ccccc1CNC(=O)C(C)N(c1ccccc1)S(C)(=O)=O (configuration not stated)	x	x	n	x
COc1ccc(CNS(=O)(=O)c2ccc3c(c2)N(C(C)=O)CC(C)S3)cc1 (configuration not stated)	n	u	-91.2	u
O=S(=O)(Oc1ccccc1/C=N/n1cnnc1)c1ccccc1	n	11.7µM	u	n
COc1ccc(NC(=O)CN(C)C(=O)c2sc3ccccc3c2Cl)cc1	n	n	n	u
CC(NC(=O)c1ccccc1)c1nc2ccccc2n1Cc1ccc(Cl)cc1 (configuration not stated)	x	x	n	x
Cc1cc(C)n(C(=O)c2ccc(Cl)c(F)c2F)n1	n	9.28µM	n	n
COc1ccc(-c2nc(-c3ccccc3)c(-c3ccc(F)cc3)[nH]2)c(OC)c1C	x	x	n	x
CCc1cc(=O)oc2c(C)c(OCC(=O)NC3CC(C)(C)NC(C)(C)C3)ccc12	u	10µM	x	n
O=S(=O)(c1ccccc1)N1CCN(Cc2cc3c(cc2Br)OCCO3)CC1	u	u	n	n
COc1ccc(C2c3[nH]c4ccccc4c3CCN2C(=O)c2ccc(=O)n(C)n2)c(F)c1 (configuration not stated)	u	n	n	n
COc1cccc(-c2ncc3ccccc3c2COC(=O)c2cccc(Br)c2)c1	u	4.7µM	n	u
CC[C@H]1CN2CCc3cc(OC)c(OC)cc3C2C[C@@H]1C[C@H]1NCCc2cc(OC)c(OC)cc21 (some centres not stated)	0.052µM	0.046µM	-97	0.32µM
COc1ccc(Br)cc1C1Sc2ccccc2NC2=C1C(=O)c1ccccc12 (configuration not stated)	x	x	n	x
O=S(c1ccccc1O)S(=O)c1ccccc1O (configuration not stated)	x	x	n	10µM
Cc1ccc(-c2nc3ccccc3[nH]2)cc1NC(=O)c1sc2cc(Cl)ccc2c1Cl	3.3µM	u	n	n
SMILES	Pf growth 48h	Pf growth 96h	HCMV antiviral	HCV inh
CCN(C(=O)COC(=O)c1c(-c2ccccc2)noc1C)c1c(N)n(Cc2ccccc2)c(=O)[nH]c1=O	u	u	n	n
O=C(CCC(=O)Nc1nnc(C2CCCCC2)s1)NCc1cccs1	n	10µM	n	n
COc1ccc(S(=O)(=O)NCc2ccccn2)c(C)c1C	n	n	n	n
COc1cccc(C(=O)O/N=C(\N)c2ccncc2)c1	n	u	n	x
COc1ccc(OC)c2sc(NC(=O)C(C)C)nc12	n	n	n	7.94µM
CCc1ccc(NC(=O)Cn2c(=O)n(CCCCC(=O)NCCc3ccccc3)c(=O)c3ccccc32)cc1	x	x	n	x
COc1ccccc1N/C=C/c1onc(C)c1[N+](=O)[O-]	n	n	n	n
COc1ccc(CCNC(=O)c2cc(S(=O)(=O)N3CCCCC3)ccc2Cl)cc1	n	u	n	u
CCC1CCCCN1C(=O)CSc1nc2c([nH]c3ccccc32)c(=O)n1C (configuration not stated)	9.3µM	n	n	u
O=C(c1n[nH]c(=O)c2ccccc12)N1CCN(S(=O)(=O)c2ccccc2Cl)CC1	u	5.9µM	n	n
Cc1cc(=O)n2c(C(=O)Nc3ccc(F)c(Cl)c3)c(C(=O)Nc3cccc(C)c3C)sc2n1	x	x	n	x
COc1ccc(OCCn2nnc3sc4c(c3c2=O)CCC(C(C)(C)C)C4)cc1 (configuration not stated)	x	x	n	x
COc1ccc(-c2cccc(C3CC=CC4C3C(=O)N(Cc3ccccc3)C4c3ccc4ccccc4c3)c2)cc1 (configuration not stated)	9.3µM	15µM	n	n
